# An excerpt weighted towards active compounds, which were near 2.4% of everything screened.
# AmpC det inh – blocks E. coli AmpC beta-lactamase in presence of detergent; P00811; purified AmpC, nitrocefin hydrolysis with detergent; Potency, µM (series often up to 28.7 µM), without a hit: at the highest dose activity change, negative = inhibition; 0.09% of 71,000 active; AID 584; active means well fitted curve in the direction sought with a large enough effect; inconclusive means small, poorly fitted or top-dose-only effect; further: on the % scale 0 is the no-effect control and ±100 the full control effect
# Target sequence (P00811 whole entry, looked up): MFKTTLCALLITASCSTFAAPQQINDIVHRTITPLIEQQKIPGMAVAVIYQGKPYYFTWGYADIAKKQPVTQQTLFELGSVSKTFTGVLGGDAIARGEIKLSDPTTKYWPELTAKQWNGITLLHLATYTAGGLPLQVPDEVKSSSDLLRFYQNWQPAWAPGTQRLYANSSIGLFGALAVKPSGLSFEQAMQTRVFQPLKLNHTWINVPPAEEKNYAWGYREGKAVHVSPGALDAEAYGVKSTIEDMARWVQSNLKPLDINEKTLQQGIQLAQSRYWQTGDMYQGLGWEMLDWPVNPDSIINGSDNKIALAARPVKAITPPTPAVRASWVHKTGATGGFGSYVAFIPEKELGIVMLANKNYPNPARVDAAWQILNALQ
#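 E. coli AmpC (5.3 nM) in 20 mM phosphate pH 7.0 with 0.01% Triton X-100, preincubated 15 min RT with compound; nitrocefin (2 uL of 800 uM stock) hydrolysis followed by 480 nm absorbance every 20 s over 4 min.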
# LT uptake inh – anthrax lethal toxin internalization inhibition | Potency, µM (highest dose often 40 µM), for inactives: top-dose activity change, negative = inhibition, hits mostly inhibitors | AID 912 | Cells, anthrax lethal toxin internalization, FRET ratio (460/530) | 0.67% of 70,000 active; further: on the % scale 0 is the no-effect control and ±100 the full control effect; nearly all actives have a fitted effect of over 50% in size
# AmpC inh no det – inhibitors of E. coli AmpC beta-lactamase without detergent | P00811 | AmpC nitrocefin hydrolysis, absorbance 480 nm, no detergent | Potency, µM (highest dose often 28.7 µM), inactives show at the top dose activity change, negative = inhibition | 1.8% of 71,000 active; further: % of control where 0% means no effect
#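 Enzyme, pH 7.0 phosphate. Compound titrations were pre-incubated with AmpC for 15 min at room temperature before nitrocefin (stock 800 uM) addition; product formation was recorded at 480 nm every 20 s for 4 min.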
# Prx2 Sm inh – blocks S. mansoni peroxiredoxin 2 enzymatic activity | S. mansoni Prx2 activity coupled to TGR/GSH (TGR is thioredoxin glutathione reductase), NADPH fluorescence loss, qHTS | Potency, µM | 0.07% of 65,000 active
#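 Purified S. mansoni TGR and Prx2 in pH 7.4 phosphate buffer with EDTA and Tween-20 were preincubated with compounds for 15 min. Further NADPH/GSH was added, then a 2.5 mM H2O2 aliquot initiated turnover, followed kinetically by NADPH fluorescence.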
# An asterisk follows results filed as active; ? = inconclusive; . = not tested or not shown; [ ] = another dose, or the depositor's remark. Unless noted, the call rests on the fitted dose curve. Potency means the concentration at half of the fitted maximal effect.
SMILES,AmpC det inh,LT uptake inh,AmpC inh no det,Prx2 Sm inh
CC(=O)C1=C(C)NC(SCC(=O)c2cc(Cl)ccc2Cl)=C(C#N)C1c1ccco1 (stereo not given),-3%,10µM*,?,.
CC1=CS/C(=C(/C#N)C(=O)N2CCCCC2)N1c1ccccc1,-1%,2%,5%,.
O=C(Nc1cccc(Cl)c1)c1ccc2c(=O)n3c(nc2c1)CCCCC3,-4%,13µM*,16%,>57
CCCCCCN(CCCCCC)C(=O)Cc1c(-c2ccc(Cl)cc2)[nH]c2ccc(Cl)cc12,-4%,-24%,5%,>57
CC1CCC(C(=O)O)NC1c1cccc(N2CCOCC2)c1 (stereo not given),.,-6%[8 µM],.,.
C[C@H](CCC(=O)NN)[C@@H]1CC[C@@H]2[C@H]3CC[C@H]4C[C@@H](O)CC[C@@]4(C)[C@@H]3CC[C@]21C,-3%[5.75 µM],-9%[8 µM],-4%[5.75 µM],>57
CN(Cc1ccccc1)C(=O)CCC(=O)N(C)Cc1ccccc1,-1%,-1%,39%,.
Cc1csc(NC(=O)C2CCCN(S(=O)(=O)c3cccnc3)C2)n1 (stereo not given),14%,-1%,3.2µM*[single pt active],>57
NC(=O)c1ncn([C@@H]2O[C@@H](CO)[C@@H](O)[C@H]2O)c1O,-1%,6%,-6%,>57
CN(CCNC(=O)c1cc2c(=O)n(C)c3ccccc3c2n1C)Cc1ccccc1,6%,3.2µM*,120%,>57
CCCn1c(OC)nc2c1c(=O)n(C)c(=O)n2C,8%,4%,4µM*[single pt active],>57
O=C(Nc1ccc(F)cc1F)N1CCN(C/C=C/c2ccccc2)CC1,11%,-16%,4µM*[single pt active],>57
O=c1[nH]c2ccccc2n1CCCSCCCn1c(=O)[nH]c2ccccc21,-3%,?,27%,>57
Cc1cc(C(=O)CSc2nc3ccccc3[nH]2)c(C)n1C,-3%,-8%,-2%,>57
COc1cccc(-c2cncnc2NCc2ccccc2OC)c1,9%,-15%,52%,>57
CCOC(=O)C1CCCN(c2c(N3CCC(N4CCCCC4)CC3)c(=O)c2=O)C1 (stereo not given),13%,-22%,4µM*[single pt active],>57
CCCCSc1c(C)c2cc3c(cc2[nH]c1=O)OCO3,-4%,.,16µM*[single pt active],>57
CCOC(=O)N1CCC(NC(=O)c2ccc3c(c2)N(C)CCS3)CC1,0%,?,48%,>57
O=[As](O)(O)c1ccc(Cc2ccc([As](=O)(O)O)cc2)cc1,-2%[5.75 µM],?,12%[5.75 µM],0.17*
CCCn1c(-c2ccc(F)cc2)nc2c(N3CCCN(Cc4ccccc4)CC3)nc(C)nc21,17%,6.3µM*,98%,.
CCC(=O)c1ccc(OCC(O)CN2CCOCC2)cc1 (stereo not given),-3%,3%,17%,>57
OCCN1CCN(c2ncnc3c2sc2nc(N4CCOCC4)c4c(c23)CCC4)CC1,-1%,10µM*,43%,>57
CCCN1C(=O)c2cc(C(=O)NCc3cccs3)ccc2C1O (stereo not given),9%,-17%,4µM*[single pt active],>57
CC1=CC(C)(C)N(C(=O)CN2C(=O)c3ccccc3C2=O)c2ccccc21,-4%,6.3µM*,47%,.
COCCn1c(=O)c(C)nc2cnc(Oc3cccc(Cl)c3)nc21,-3%,-12%,55%,>57
SMILES,AmpC det inh,LT uptake inh,AmpC inh no det,Prx2 Sm inh
COC(=O)c1ccc2c(c1)N(C)CCS2,12%,10%,4µM*[single pt active],.
COc1ccc(Oc2ncc3nc(C)c(=O)n(CCC#N)c3n2)cc1,-1%,18%,33%,>57
N#Cc1c(NC(=O)COC(=O)C2CC3C=CC2C3)oc(-c2ccccc2)c1-c1ccccc1 (stereo not given),-3%,?,10µM*,>57
Cn1c(=O)c(-c2cc(F)cc(F)c2)nc2cnc(Oc3cccc(Cl)c3)nc21,2%,?,-5%,>57
Cc1ccc2c(c1)-c1c(cnn1CC(=O)O)CO2,-1%,8%,-13%,>57
CO[C@]1(C2=NCCN2)COc2ccccc2O1,-1%,?,1%,>57
Cc1c(CC(C)(C)C(=O)O)n(Cc2ccc(Cl)cc2)c2ccc(F)cc12,-4%,?,-8%,>57
CCCCOC(=O)Nc1ccc(S(=O)(=O)Nc2cc(C)nc(C)n2)cc1,12%,?,3.2µM*[single pt active],>57
CC(C)CCOC(=O)/C=C/c1ccccc1,9%,-7%,2%,.
COc1cccc(-c2cncnc2NC2CCNCC2)c1,-4%,-4%,-19%,>57
O=C(Cn1ncc2c(=O)oc3ccccc3c21)N1CCCN(Cc2ccccc2F)C1,24%,-13%,4µM*[single pt active],>57
COCCN(CCOC)c1nc(C)nc2c1nc(-c1ccccc1)n2CCCN(C)C,19%,-10%,47%,.
O=C1c2ccccc2C(O)N1c1ccc(Cl)cc1 (stereo not given),7%,-14%,-8%,>57
O=C(Oc1ccccc1)N1CCC2(CCCN(c3ccccn3)C2)CC1,-2%,-8%,57%,>57
CCc1cc2c(nc1CC)CCN(CC/C(C)=N/OC[C@@H](O)[C@@H]1O[C@@H]3OC(C)(C)O[C@@H]3[C@H]1O)C2,.,3%[8 µM],.,.
CN(C)c1ncnc2ccc(-c3ccccc3C#N)cc12,9%,-7%,3%,>57
COc1cccc(NC2SC(=O)N(c3ccccc3)C2=O)c1 (stereo not given),8%,-18%,4µM*[single pt active],>57
CC(=O)OCC1=C(C(=O)O)N2C(=O)[C@@H](NC(=O)Cc3cccs3)[C@@H]2SC1,-8%[12.8 µM],-3%[3.58 µM],-8%[12.8 µM],>57
CCCC(c1cc(C(C)(C)C)c(O)cc1C)c1cc(C(C)(C)C)c(O)cc1C,-2%[5.75 µM],?,4µM*[single pt active],>57
CC1(C(=O)NCc2cccnc2)CCC(=O)N1CCc1ccccc1 (stereo not given),16%,-8%,4µM*[single pt active],>57
CCOC(=O)C1CCCN(c2c(N3CCN(c4ccccn4)CC3)c(=O)c2=O)C1 (stereo not given),11%,1%,4µM*[single pt active],>57
[C-]#[N+]/C(C#N)=C\c1cc(C(C)(C)C)c(O)c(C(C)(C)C)c1,.,0.1µM*,.,.
CSc1nc(-c2ccco2)nn1C(=O)c1ccco1,10%,-12%,2.5µM*[single pt active],>57
O=C1/C(=C/Nc2ccc3c(c2)OCO3)CCc2ccccc21,4%,7.9µM*,-17%,.
O=C(O)c1sccc1S(=O)(=O)Nc1ccc(Cl)cc1,.,-2%,.,.
SMILES,AmpC det inh,LT uptake inh,AmpC inh no det,Prx2 Sm inh
O=c1[nH]c(CN2CCc3ccccc32)nc2scc(-c3cccs3)c12,-4%,?,0.79µM*,>57
CCC(C)[C@@H](C(=O)Nc1ccc(OC)c(OC)c1)N1Cc2ccccc2C1=O (stereo not given in full),13%,9%,4µM*[single pt active],>57
COc1ccc(Cn2c(=O)[nH]c3cc(C(=O)NCCCN4CCCCC4)ccc3c2=O)cc1,2%,6%,24%,>57
Cn1c(Cn2c(=O)sc3ccccc32)nnc1SCC(=O)N1CCCC1,27%,29%,4µM*[single pt active],>57
CCCC[C@]1(C2CCCC2)Cc2cc(OCC(=O)O)c(Cl)c(Cl)c2C1=O,-5%,4%,3%,>57
CO[C@]1(NC(=O)Cc2cccs2)C(=O)N2C(C(=O)O)=C(COC(N)=O)CS[C@H]21,5µM*,5µM*,5µM*,>26
C=CC1=C(C(=O)O)N2C(=O)[C@@H](NC(=O)/C(=N\OCC(=O)O)c3csc(N)n3)[C@@H]2SC1,0.2µM*,3%[3.58 µM],0.32µM*,>57
O=c1c(-c2ccc(Cl)cc2)nc2cnc(N3CCNCC3)nc2n1CCc1ccccc1,-4%,-6%,62%,>57
